From PubChem BioAssay (NCATS)
Results filed as inconclusive are left out. A call without a number means that no potency is given here. Active and inactive are the calls of the source. Calls come from the whole dose curve; as a rule, active = well fitted cell-killing curve with a large enough effect; inconclusive = small, poorly fitted or top-dose-only effect; inactive = no such curve, though single readings can be large or run the other way.

Assay: qHTS of pediatric cancer cell lines to identify multiple opportunities for drug repurposing: Primary screen for LAN-5 cells (AID 1347100)
Settings: LAN-5 neuroblastoma viability, CellTiter-Glo luminescence, 48 h; series mostly up to 46 µM
Procedure, shortened: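 Cells (500-1,000/well) in growth media were settled 5 h at 37 degrees C, then given compounds for 48 h. Viability was read as CellTiter-Glo luminescence. Primary runs used MIPE at 11 points (0.78 nM-46 µM) and NPC at 8 points (0.59 nM-46 µM); follow-ups used 11 points.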
Potency is the fitted concentration of half-maximal effect.

| SMILES | Potency |
| --- | --- |
| Cc1onc(-c2c(Cl)cccc2Cl)c1C(=O)Cl | inactive |
| CCOC(=O)Oc1ccc(CCNC(=O)[C@H](CCSC)NC(C)=O)cc1OC(=O)OCC | inactive |
| O=[N+]([O-])c1nccn1CO[C@@H](CO)[C@H](O)CO | inactive |
| NS(=O)(=O)c1ccc(N2CCCCS2(=O)=O)cc1 | inactive |
| O=C(O)CCC(=O)OC[C@@H](NC(=O)C(Cl)Cl)[C@H](O)c1ccc([N+](=O)[O-])cc1 | inactive |
| CC(=O)c1ccc(O)c(C(N)=O)c1 | inactive |
| O=C1c2ccccc2CCc2ccccc21 | inactive |
| CCOC(=O)c1ccc(NC(=O)CN2CCCCC2)cc1 | inactive |
| Cc1c(F)cc2c(=O)c(C(=O)O)cn3c2c1CCC3C (centres undefined) | inactive |
| CC(C)(C)NCC(O)COc1ccccc1OCC1CCCO1 (centres undefined) | inactive |
| Cc1ccc(O)cc1 | inactive |
| CCCCC(CC)CNC(=O)CC(C)OC(=O)CCC(=O)O (centres undefined) | inactive |
| CCN(CC)CC(=O)OCC(=O)[C@@]1(O)CC[C@H]2[C@@H]3CCC4=CC(=O)CC[C@]4(C)[C@H]3[C@@H](O)C[C@@]21C | inactive |
| OCCCc1ccccc1 | inactive |
| O=C(CCCCC(=O)Nc1c(I)cc(I)c(C(=O)O)c1I)Nc1c(I)cc(I)c(C(=O)O)c1I | inactive |
| Cc1cccc(OCC(O)CNC(C)(C)C)c1C (centres undefined) | inactive |
| Cc1ccc(C(=O)C(=O)O)cc1C | inactive |
| CC(=O)Nc1c(I)c(NC(C)=O)c(I)c(C(=O)O)c1I | inactive |
| CC(C)(Oc1ccc(Cl)cc1)C(=O)OCCCOC(=O)C(C)(C)Oc1ccc(Cl)cc1 | inactive |
| O=C(CO)[C@@H](O)[C@H](O)[C@@H](O)CO | inactive |

| SMILES | Potency |
| --- | --- |
| CCOC(=O)O[C@]1(C(=O)OCCl)CC[C@H]2[C@@H]3CCC4=CC(=O)C=C[C@]4(C)[C@H]3[C@@H](O)C[C@@]21C | inactive |
| C[C@H]1C[C@H](O)c2ccsc2S1(=O)=O | inactive |
| CCN(CC)CC(=O)Oc1ccc(NC(C)=O)cc1 | inactive |
| COC(=O)c1cc(Cl)c(NC(C)=O)cc1OC | inactive |
| C[N+]1(C)CCC(OC(=O)C(O)(c2ccccc2)C2CCCC2)C1 (centres undefined) | inactive |
| CCOC(=O)C(O)c1ccccc1 (centres undefined) | inactive |
| CCN1CCCC1CN (centres undefined) | inactive |
| Cc1cc2nc3ccc(=[N+](C)C)cc-3sc2cc1N | 1330 nM (active) |
| CCOC(=O)OCC/C(SC(=O)OCC)=C(\C)N(C=O)Cc1cnc(C)nc1N | inactive |
| CCN(CC)CCN | inactive |
| CC(C)(C)c1nnc(NS(=O)(=O)c2ccccc2)s1 | inactive |
| CC(C)C(=O)Nc1cccc(C(F)(F)F)c1 | inactive |
| CC(C)NCCCC1(C(N)=O)c2ccccc2-c2ccccc21 | inactive |
| Oc1ccccc1-c1nnco1 | inactive |
| CN=C(N)NC(=O)Nc1c(C)cccc1C | inactive |
| Cc1cc(=O)oc2cc(O[C@@H]3SC[C@@H](O)[C@H](O)[C@H]3O)ccc12 | inactive |
| CN1C(=O)c2ccccc2C1=O | inactive |
| CCN1CCN(C(=O)N[C@@H](C(=O)N[C@@H]2C(=O)N3[C@@H]2SC(C)(C)[C@H]3C(=O)O)c2ccccc2)C(=O)C1=O | inactive |
| O=C(C1CCCCC1)N1CC(=O)N2CCCc3ccccc3C2C1 (centres undefined) | inactive |
